Experimental data taken from PubChem BioAssay.
Active and inactive are the calls of the source.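 How the source made its calls, unless noted: active means compounds killing one labelled cell type while sparing the other, by normalised counts and ratio limits, not self-fluorescent; inactive means the rest.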

What was measured:
[1] = molecular target: 6-phosphogluconate dehydrogenase, decarboxylating (Homo sapiens) (UniProt P52209); assay: 6PGD enzyme inhibitors, primary screen, biochemical, human, recombinant enzyme, NADPH absorbance (AID 1159550;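 active means at least 20% inhibition of 6-phosphogluconate dehydrogenase activity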); details: recombinant 6PGD, NADPH absorbance 341 nm; at 10 µM; stronger effect = higher value
6-phosphogluconate dehydrogenase, decarboxylating (Homo sapiens), sequence (P52209 whole entry, looked up): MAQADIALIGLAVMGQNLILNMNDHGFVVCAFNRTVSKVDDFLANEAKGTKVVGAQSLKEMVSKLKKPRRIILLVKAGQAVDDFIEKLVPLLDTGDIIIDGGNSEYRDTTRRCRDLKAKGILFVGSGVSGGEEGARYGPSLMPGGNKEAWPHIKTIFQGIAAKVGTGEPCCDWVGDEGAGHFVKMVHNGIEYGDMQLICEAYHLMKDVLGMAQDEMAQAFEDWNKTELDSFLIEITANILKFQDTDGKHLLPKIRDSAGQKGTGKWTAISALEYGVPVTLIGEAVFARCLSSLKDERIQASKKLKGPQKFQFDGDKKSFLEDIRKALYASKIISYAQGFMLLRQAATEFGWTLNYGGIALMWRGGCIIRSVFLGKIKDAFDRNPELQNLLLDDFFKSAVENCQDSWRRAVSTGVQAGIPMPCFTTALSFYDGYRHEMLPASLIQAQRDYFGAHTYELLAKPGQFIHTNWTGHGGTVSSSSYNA

[2] = differential killing of epithelial or mesenchymal cells, primary screen, imaging, PC-3E GFP, TEM4-18 mCherry, co-culture (AID 1345086); details: imaging cell counts, at 1 µM; for red/green cell ratio (normalised): actives lie on both sides, counts scaled to control wells, 1 = unselective;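 on all read-outs here: cells exposed to compound for 72 h before imaging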;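 on red/green cell ratio (normalised): normalised mesenchymal count divided by normalised epithelial count so high means epithelial killing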
[3] = molecular target: Mitogen-activated protein kinase 7 (Homo sapiens) (UniProt Q13164); assay: ERK5 transactivation activators in reporter cells, primary screen, cell-based, HTS (AID 1508626;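 active means luciferase signal above three times the same-plate solvent-only control wells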;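 further: luciferase driven by Gal4-ERK5 fusion binding five Gal4 sites before minimal TATA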); details: HeLa Gal4-ERK5 transactivation, 18 h, at 5 µM, stronger effect = higher value
Mitogen-activated protein kinase 7 (Homo sapiens), sequence (Q13164 whole entry, looked up, the tested form may be a part): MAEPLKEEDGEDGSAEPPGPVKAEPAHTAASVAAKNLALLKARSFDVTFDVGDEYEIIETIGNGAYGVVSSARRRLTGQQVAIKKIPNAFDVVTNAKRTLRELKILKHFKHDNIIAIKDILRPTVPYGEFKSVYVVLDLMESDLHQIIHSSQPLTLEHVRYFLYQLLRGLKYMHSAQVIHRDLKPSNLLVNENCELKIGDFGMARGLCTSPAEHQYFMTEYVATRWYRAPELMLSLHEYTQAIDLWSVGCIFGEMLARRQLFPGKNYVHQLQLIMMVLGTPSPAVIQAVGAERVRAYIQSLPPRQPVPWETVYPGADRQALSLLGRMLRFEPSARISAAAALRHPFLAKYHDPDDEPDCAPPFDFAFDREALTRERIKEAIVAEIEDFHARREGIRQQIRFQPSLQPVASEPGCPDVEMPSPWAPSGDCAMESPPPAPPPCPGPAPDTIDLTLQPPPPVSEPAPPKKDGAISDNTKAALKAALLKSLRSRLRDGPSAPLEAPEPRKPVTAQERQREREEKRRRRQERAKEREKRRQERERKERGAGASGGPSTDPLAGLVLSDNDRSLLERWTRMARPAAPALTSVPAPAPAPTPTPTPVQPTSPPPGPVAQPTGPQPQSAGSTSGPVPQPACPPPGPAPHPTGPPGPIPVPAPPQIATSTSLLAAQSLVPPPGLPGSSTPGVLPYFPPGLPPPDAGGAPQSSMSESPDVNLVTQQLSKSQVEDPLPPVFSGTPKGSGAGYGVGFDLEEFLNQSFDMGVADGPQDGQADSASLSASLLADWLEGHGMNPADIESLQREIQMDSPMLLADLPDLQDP

[4] = measured here: epithelial PC-3E GFP cell survival
[5] = measured here: mesenchymal TEM4-18 mCherry cell survival

Compound	inhibition [1]	red/green cell ratio (normalised) [2]	normalised cell number [2, 4]	normalised cell number [2, 5]	luciferase signal [3]
COc1ccc2c(=O)c(CC(=O)O)coc2c1	-1.05% (inactive)	0.91 (inactive)	0.98	0.89	60 AU (inactive)
COc1ccc(-c2c(O)c3c(OC)c4c(cc3oc2=O)OC(C)(C)C=C4)cc1	11.4% (inactive)	0.9 (inactive)	1.02	0.92	88 AU (inactive)
Cc1cc(OC(=O)c2c(C)cc(O)cc2O)cc(O)c1C(=O)O	1.29% (inactive)	0.82 (inactive)	1.06	0.87	12 AU (inactive)
N[C@@H](C(=O)O)[C@@H](O)[C@H](O)[C@H](O)CO	9.87% (inactive)	1.16 (inactive)	1.02	1.18	108 AU (inactive)
c1ccc2c(c1)CN1CCCC1=N2	-1.15% (inactive)	1.13 (inactive)	0.94	1.06	52 AU (inactive)
COc1c2ccccc2nc2occc12	7.87% (inactive)	1.02 (inactive)	1.03	1.05	40 AU (inactive)
COc1c(O)cc(O)cc1O	8.04% (inactive)	1.07 (inactive)	0.92	0.98	40 AU (inactive)
CCOc1ccc(C(=O)c2ccc(OC)c(O)c2O)cc1	-3.36% (inactive)	0.9 (inactive)	0.9	0.81	68 AU (inactive)
O=C(O)c1cc2cc(Cl)ccc2[nH]1	-0.282% (inactive)	1 (inactive)	1.21	1.21	52 AU (inactive)
COC(=O)[C@@]1(C)CCC[C@]2(C)c3ccc(O)c(C(C)C)c3CCC12 (stereo not given in full)	-0.875% (inactive)	1.1 (inactive)	0.97	1.07	52 AU (inactive)
Cc1cc(=O)oc2cc(O)c(O)cc12	8.55% (inactive)	0.79 (inactive)	1.15	0.91	60 AU (inactive)
O=C(/C=C/c1ccccc1)c1ccc(O)cc1	1.18% (inactive)	1.04 (inactive)	0.75	0.79	28 AU (inactive)
CC(=O)Oc1ccc2c(c1OC(C)=O)OCC1(O)Cc3c(cc(OC(C)=O)c(OC(C)=O)c3OC(C)=O)C21 (stereo not given)	18.4% (inactive)	0.84 (inactive)	1.08	0.91	44 AU (inactive)
CCOc1cccc(C(=O)c2ccc(O)c(O)c2O)c1	11.3% (inactive)	0.95 (inactive)	1.01	0.96	116 AU (inactive)
Nc1nc2ncc(=O)[nH]c2c(=O)[nH]1	-1.84% (inactive)	1.01 (inactive)	1.17	1.18	56 AU (inactive)
